Values joined by “and” are separate entries in the source; they are usually repeats but may differ in a detail not shown here. Identical values can stand only once. Records with an inconclusive call do not appear. Where a structure was tested more than once in an assay, its records may differ in their call. Active and inactive are the calls of the source. The calls were made as follows: active = hit-call score of the fitted dose curve at least 0.9, where 1 is the maximum; inconclusive = response in the unintended direction; inactive = score below 0.9.
Legend:
[1] = system: zebrafish Peroxisome Proliferator-activated Receptor gamma (PPARg), gene 557037; experiment: ATG_zfPPARg_XSP1: Attagene TRANS-FACTORIAL Multi-Species (XSP1) HepG2 Assay for zebrafish Peroxisome Proliferator-activated Receptor gamma (PPARg) (AID 2283801)
Outline: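 HepG2 cells transiently transfected with GAL4-UAS reporter units including a zebrafish PPARg–GAL4 chimera, dosed 24 h with 3 nM 6-alpha-fluorotestosterone present. Reporter mRNA quantified by RT-PCR, FAM labelling, HpaI digestion and capillary electrophoresis; induction versus DMSO.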

[2] = molecular target: Nuclear receptor subfamily 1 group I member 2 (Mus musculus) (UniProt O54915); experiment: ATG_mPXR_XSP1: Attagene TRANS-FACTORIAL Multi-Species (XSP1) HepG2 Assay for mouse Pregnane X Receptor (PXR) (AID 2283803)
Outline: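 Transiently transfected HepG2 cells expressing a receptor-Gal4 chimera drive a GAL4-UAS reporter; 3 nM 6-alpha-fluorotestosterone included. Reporter mRNA read 24 h post-dose by RT-PCR and capillary electrophoresis; gain of signal relative to DMSO.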

[3] = molecular target: frog Thyroid hormone Receptor alpha (TRa), thra-a (gene 397942) (UniProt P15204); experiment: ATG_frTRa_XSP1: Attagene TRANS-FACTORIAL Multi-Species (XSP1) HepG2 Assay for frog Thyroid hormone Receptor alpha (TRa) (AID 2283804)
Outline: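 HepG2 cells transiently transfected with frog TRa-GAL4 chimeric reporter units, dosed 24 hr with 3 nM 6-alpha-fluorotestosterone present; reporter mRNA quantified by RT-PCR, fluorescent labelling and capillary electrophoresis, gain of signal versus DMSO.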

[4] = molecular target: human Thyroid hormone Receptor alpha (TRa), THRA (gene 7067) (UniProt P10827); experiment: ATG_hTRa_XSP1: Attagene TRANS-FACTORIAL Multi-Species (XSP1) HepG2 Assay for human Thyroid hormone Receptor alpha (TRa) (AID 2283805)
Outline: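 HepG2 cells transiently transfected with GAL4-UAS reporter units expressing chimeric NR-Gal4 proteins, dosed 24 hours with 3 nM 6-alpha-fluorotestosterone present. Reporter mRNA measured by RT-PCR and capillary electrophoresis; gain of signal fitted versus DMSO.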

[5] = system: turtle Thyroid Hormone Receptor, alpha (TRa), gene 101949057; experiment: ATG_trTRa_XSP1: Attagene TRANS-FACTORIAL Multi-Species (XSP1) HepG2 Assay for turtle Thyroid Hormone Receptor, alpha (TRa) (AID 2283806)
Outline: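 HepG2 cells transiently transfected with GAL4-UAS reporter units and chimeric receptor-Gal4 constructs, with 3 nM 6-alpha-fluorotestosterone present. Reporter mRNA was quantified 24 h after dosing by RT-PCR, 6-FAM labelling and capillary electrophoresis; gain of signal versus DMSO.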

[6] = molecular target: zebrafish Thyroid Hormone Receptor alpha (TRa), thraa (gene 30670) (UniProt Q98867); experiment: ATG_zfTRa_XSP1: Attagene TRANS-FACTORIAL Multi-Species (XSP1) HepG2 Assay for zebrafish Thyroid Hormone Receptor alpha (TRa) (AID 2283807)
Outline: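 HepG2 cells transiently transfected with GAL4-UAS reporter units including a zebrafish TRa–Gal4 chimera, dosed 24 h with 3 nM 6-alpha-fluorotestosterone present. Reporter mRNA quantified by RT-PCR and capillary electrophoresis; gain versus DMSO.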

[7] = molecular target: human Thyroid hormone Receptor beta (TRb), THRB (gene 7068) (UniProt P10828); experiment: ATG_hTRb_XSP1: Attagene TRANS-FACTORIAL Multi-Species (XSP1) HepG2 Assay for human Thyroid hormone Receptor beta (TRb) (AID 2283808)
Outline: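 HepG2 cells transiently transfected with reporter units driving GAL4-UAS reporters for chimeric NR-Gal4 proteins; 24 h chemical exposure with 3 nM 6-alpha-fluorotestosterone present. Reporter mRNA quantified by RT-PCR and capillary electrophoresis, gain of signal versus DMSO.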

[8] = molecular target: zebrafish Thyroid Hormone Receptor beta (TRb), thrb (gene 30607) (UniProt Q9PVE4); experiment: ATG_zfTRb_XSP1: Attagene TRANS-FACTORIAL Multi-Species (XSP1) HepG2 Assay for zebrafish Thyroid Hormone Receptor beta (TRb) (AID 2283809)
Outline: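 HepG2 cells transiently transfected with multiplexed GAL4-UAS reporter units expressing chimeric zebrafish TRb–Gal4. Dosed 24 h with 3 nM 6-alpha-fluorotestosterone present; reporter mRNA measured by RT-PCR, HpaI digestion and capillary electrophoresis; gain of signal versus DMSO.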

[9] = ATG_XTT_Cytotoxicity_XSP1: Cytotoxicity Assessment in the Attagene TRANS-FACTORIAL Multi-Species (XSP1) HepG2 Assay (AID 2283810)
Outline: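 XTT viability readout taken at 24 hours post-dosing in HepG2 liver cells co-treated with 3 nM 6-alpha-fluorotestosterone. Signal loss relative to DMSO controls reflects cytotoxicity.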

[10] = ATG_M_06_XSP2: Attagene TRANS-FACTORIAL Multi-Species (XSP2) HepG2 Assay for M06 Transcription Factor (Internal Marker) (AID 2283811);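 also: hits are increases in signal above the DMSO baseline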
Outline: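 HepG2 cells transiently transfected with GAL4-UAS multiple reporter units, medium containing 3 nM 6-alpha-fluorotestosterone and 1.5 nM norgestrel; reporter mRNA measured 24 hours post-dosing by RT-PCR and capillary electrophoresis. Internal background marker, gain of signal vs DMSO.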

[11] = molecular target: Estrogen receptor beta (Homo sapiens) (UniProt Q92731); experiment: ATG_hERb_XSP2: Attagene TRANS-FACTORIAL Multi-Species (XSP2) HepG2 Assay for human Estrogen Receptor (ERb) (AID 2283813);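 also: actives raise reporter mRNA above DMSO so AC50 reflects agonist induction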
Outline: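 HepG2 cells transiently transfected with GAL4-UAS reporter units and chimeric human ERb-Gal4, 24 h exposure. Reporter mRNA quantified by RT-PCR with FAM labelling, HpaI digestion and capillary electrophoresis; gain of signal versus DMSO.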

[12] = molecular target: GAL4 Transcription Factor (Internal Marker), GAL4 (gene 855828) (UniProt P04386); experiment: ATG_GAL4_XSP2: Attagene TRANS-FACTORIAL Multi-Species (XSP2) HepG2 Assay for GAL4 Transcription Factor (Internal Marker) (AID 2283814);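 also: GAL4 reporter mRNA background control in MRTU transfected cells not a receptor target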
Outline: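 HepG2 cells transiently transfected with GAL4-UAS reporter units, stimulated with 3 nM 6-alpha-fluorotestosterone plus 1.5 nM norgestrel, dosed 24 h. Reporter mRNA by RT-PCR/capillary electrophoresis; gain-of-signal fit versus DMSO, background control.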

[13] = molecular target: zebrafish Estrogen Receptor (ER1), esr1 (gene 259252) (UniProt P57717); experiment: ATG_zfER1_XSP2: Attagene TRANS-FACTORIAL Multi-Species (XSP2) HepG2 Assay for zebrafish Estrogen Receptor (ER1) (AID 2283816)
Outline: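 HepG2 cells transiently transfected with a GAL4-UAS reporter and a chimeric zebrafish ER1-Gal4 construct, dosed 24 h. Reporter mRNA quantified by RT-PCR, labelling, HpaI digestion and capillary electrophoresis, relative to DMSO.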

[14] = molecular target: chicken Estrogen Receptor (ERa), ESR1 (gene 396099) (UniProt P06212); experiment: ATG_chERa_XSP2: Attagene TRANS-FACTORIAL Multi-Species (XSP2) HepG2 Assay for chicken Estrogen Receptor (ERa) (AID 2283817);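 also: actives raise reporter signal above DMSO so AC50 reflects ER activation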
Outline: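 Transiently transfected HepG2 cells expressing chimeric chicken ERa-GAL4 reporter units, dosed 24 h with 3 nM 6-alpha-fluorotestosterone and 1.5 nM norgestrel present. Reporter mRNA measured by RT-PCR and capillary electrophoresis; gain-of-signal fitted relative to DMSO.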

[15] = system: zebrafish Estrogen Receptor (ER2a), gene 317734; experiment: ATG_zfER2a_XSP2: Attagene TRANS-FACTORIAL Multi-Species (XSP2) HepG2 Assay for zebrafish Estrogen Receptor (ER2a) (AID 2283818);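 also: hits raise reporter mRNA so AC50 reflects activation of zebrafish ER2a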
Outline: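 HepG2 cells transiently transfected with GAL4-UAS reporter units and chimeric zebrafish ER2a-Gal4, exposed 24 h; medium contains 3 nM 6-alpha-fluorotestosterone and 1.5 nM norgestrel. Reporter mRNA quantified by RT-PCR, HpaI digestion, capillary electrophoresis; gain versus DMSO.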

[16] = ATG_M_19_XSP1: Attagene TRANS-FACTORIAL Multi-Species (XSP1) HepG2 Assay for M19 Transcription Factor (Internal Marker) (AID 2283798)
Outline: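 HepG2 cells transiently transfected with multiplexed GAL4-UAS reporter units, dosed 24 h with 3 nM 6-alpha-fluorotestosterone present for partial AR stimulation. Reporter mRNA measured by RT-PCR with capillary electrophoresis; gain-of-signal fitted relative to DMSO.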

[17] = ATG_M_32_XSP1: Attagene TRANS-FACTORIAL Multi-Species (XSP1) HepG2 Assay for M32 Transcription Factor (Internal Marker) (AID 2283799)
Outline: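 HepG2 cells transiently transfected with multi-species TRANS reporter units, dosed 24 h with 3 nM 6-alpha-fluorotestosterone present. Internal-marker reporter mRNA quantified by RT-PCR and capillary electrophoresis; positive-direction fit versus DMSO.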

[18] = molecular target: mouse Peroxisome Proliferator-activated Receptor gamma (PPARg), Pparg (gene 19016) (UniProt P37238); experiment: ATG_mPPARg_XSP1: Attagene TRANS-FACTORIAL Multi-Species (XSP1) HepG2 Assay for mouse Peroxisome Proliferator-activated Receptor gamma (PPARg) (AID 2283802)
Outline: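 HepG2 cells transiently transfected with GAL4-UAS reporter units driven by mouse PPARg–GAL4 chimera; 3 nM 6-alpha-fluorotestosterone present. After 24 h dosing, reporter mRNA quantified by RT-PCR, fluorescent labelling and capillary electrophoresis; gain of signal versus DMSO.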

[19] = molecular target: Peroxisome proliferator-activated receptor gamma (Homo sapiens) (UniProt P37231); experiment: ATG_hPPARg_XSP1: Attagene TRANS-FACTORIAL Multi-Species (XSP1) HepG2 Assay for human Peroxisome Proliferator-activated Receptor gamma (PPARg) (AID 2283800)
Outline: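 HepG2 cells transiently transfected with GAL4-UAS reporter units carrying chimeric NR-Gal4 proteins; 3 nM 6-alpha-fluorotestosterone present. After 24 h dosing, reporter mRNA quantified by RT-PCR and capillary electrophoresis; gain of signal relative to DMSO.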

[20] = system: turtle Androgen Receptor (AR), gene 101947425; experiment: ATG_trAR_XSP2: Attagene TRANS-FACTORIAL Multi-Species (XSP2) HepG2 Assay for turtle Androgen Receptor (AR) (AID 2283815);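 as to AC50: potency for gain of reporter signal meaning activation above DMSO baseline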
Outline: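 HepG2 cells transiently transfected with GAL4-UAS reporter units for chimeric NR-Gal4 receptors; 24 h dosing in presence of 3 nM 6-alpha-fluorotestosterone and 1.5 nM norgestrel. Reporter mRNA by RT-PCR and capillary electrophoresis, gain of signal versus DMSO.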

Measured: AC50

Chain of chicken Estrogen Receptor (ERa), ESR1 (gene 396099) (P06212 whole entry, looked up, the tested form may be a part): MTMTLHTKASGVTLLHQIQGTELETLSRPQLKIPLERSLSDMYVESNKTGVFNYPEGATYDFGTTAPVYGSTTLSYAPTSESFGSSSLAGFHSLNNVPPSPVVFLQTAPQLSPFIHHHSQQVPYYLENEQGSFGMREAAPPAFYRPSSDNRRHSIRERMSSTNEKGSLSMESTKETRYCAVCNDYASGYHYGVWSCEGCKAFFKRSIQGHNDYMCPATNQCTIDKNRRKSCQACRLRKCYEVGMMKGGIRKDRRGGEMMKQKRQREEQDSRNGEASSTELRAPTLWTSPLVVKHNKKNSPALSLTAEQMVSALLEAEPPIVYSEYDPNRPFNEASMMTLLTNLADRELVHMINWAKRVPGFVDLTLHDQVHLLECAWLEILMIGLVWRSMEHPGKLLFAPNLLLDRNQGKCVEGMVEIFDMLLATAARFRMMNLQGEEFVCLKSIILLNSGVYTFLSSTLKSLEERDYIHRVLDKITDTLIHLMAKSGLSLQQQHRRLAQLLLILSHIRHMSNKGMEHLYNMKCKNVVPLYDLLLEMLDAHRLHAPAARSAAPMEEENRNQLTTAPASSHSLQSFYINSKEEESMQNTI
Chain of human Thyroid hormone Receptor alpha (TRa), THRA (gene 7067) (P10827 whole entry, looked up, the tested form may be a part): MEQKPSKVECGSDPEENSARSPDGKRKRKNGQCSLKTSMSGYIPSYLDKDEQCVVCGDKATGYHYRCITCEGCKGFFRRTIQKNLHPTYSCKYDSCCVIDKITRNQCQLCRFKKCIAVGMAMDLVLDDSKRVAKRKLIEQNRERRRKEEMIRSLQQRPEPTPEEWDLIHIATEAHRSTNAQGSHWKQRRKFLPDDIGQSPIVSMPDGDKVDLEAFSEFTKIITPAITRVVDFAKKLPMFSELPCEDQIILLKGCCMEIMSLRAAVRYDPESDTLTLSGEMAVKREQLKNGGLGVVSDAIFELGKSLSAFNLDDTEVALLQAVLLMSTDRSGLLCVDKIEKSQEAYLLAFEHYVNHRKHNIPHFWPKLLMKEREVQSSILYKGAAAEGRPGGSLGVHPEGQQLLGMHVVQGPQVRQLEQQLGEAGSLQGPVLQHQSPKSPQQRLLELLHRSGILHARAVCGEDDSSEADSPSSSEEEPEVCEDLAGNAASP
Chain of human Thyroid hormone Receptor beta (TRb), THRB (gene 7068) (P10828 whole entry, looked up, the tested form may be a part): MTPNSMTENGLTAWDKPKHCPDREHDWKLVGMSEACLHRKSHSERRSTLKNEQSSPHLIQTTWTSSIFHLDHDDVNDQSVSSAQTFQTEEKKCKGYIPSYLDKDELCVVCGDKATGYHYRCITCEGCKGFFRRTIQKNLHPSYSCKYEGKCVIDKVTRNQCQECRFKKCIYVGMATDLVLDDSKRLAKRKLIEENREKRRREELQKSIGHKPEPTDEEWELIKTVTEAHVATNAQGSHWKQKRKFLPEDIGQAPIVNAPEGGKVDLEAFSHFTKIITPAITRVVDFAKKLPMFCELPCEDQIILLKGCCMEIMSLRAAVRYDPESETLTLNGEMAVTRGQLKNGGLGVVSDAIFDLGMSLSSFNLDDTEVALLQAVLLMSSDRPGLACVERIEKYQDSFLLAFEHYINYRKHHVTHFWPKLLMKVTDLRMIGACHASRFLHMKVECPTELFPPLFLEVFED
Chain of GAL4 Transcription Factor (Internal Marker), GAL4 (gene 855828) (P04386 whole entry, looked up, the tested form may be a part): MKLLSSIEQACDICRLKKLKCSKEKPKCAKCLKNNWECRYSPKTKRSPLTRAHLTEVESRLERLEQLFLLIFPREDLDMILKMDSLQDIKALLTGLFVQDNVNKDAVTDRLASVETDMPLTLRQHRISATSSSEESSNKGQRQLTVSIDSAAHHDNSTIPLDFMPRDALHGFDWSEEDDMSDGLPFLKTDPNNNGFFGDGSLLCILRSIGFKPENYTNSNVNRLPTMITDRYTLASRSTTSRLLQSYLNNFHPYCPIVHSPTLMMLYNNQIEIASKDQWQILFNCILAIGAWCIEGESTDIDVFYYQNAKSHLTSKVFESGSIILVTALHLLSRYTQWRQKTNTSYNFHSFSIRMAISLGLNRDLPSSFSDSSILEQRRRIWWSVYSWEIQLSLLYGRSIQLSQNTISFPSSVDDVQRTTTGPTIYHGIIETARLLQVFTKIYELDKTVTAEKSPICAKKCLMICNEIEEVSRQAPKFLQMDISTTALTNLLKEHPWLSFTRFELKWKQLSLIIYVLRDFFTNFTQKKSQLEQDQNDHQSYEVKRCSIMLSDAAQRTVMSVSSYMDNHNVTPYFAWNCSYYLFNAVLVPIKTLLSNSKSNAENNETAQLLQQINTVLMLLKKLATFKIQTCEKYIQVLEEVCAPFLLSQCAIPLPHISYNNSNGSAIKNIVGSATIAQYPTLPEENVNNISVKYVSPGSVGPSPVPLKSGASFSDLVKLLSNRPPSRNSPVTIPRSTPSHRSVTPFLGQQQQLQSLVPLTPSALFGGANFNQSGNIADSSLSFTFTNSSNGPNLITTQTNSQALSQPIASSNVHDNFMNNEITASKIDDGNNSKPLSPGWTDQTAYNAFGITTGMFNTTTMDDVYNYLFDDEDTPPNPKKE
Chain of zebrafish Thyroid Hormone Receptor alpha (TRa), thraa (gene 30670) (Q98867 whole entry, looked up, the tested form may be a part): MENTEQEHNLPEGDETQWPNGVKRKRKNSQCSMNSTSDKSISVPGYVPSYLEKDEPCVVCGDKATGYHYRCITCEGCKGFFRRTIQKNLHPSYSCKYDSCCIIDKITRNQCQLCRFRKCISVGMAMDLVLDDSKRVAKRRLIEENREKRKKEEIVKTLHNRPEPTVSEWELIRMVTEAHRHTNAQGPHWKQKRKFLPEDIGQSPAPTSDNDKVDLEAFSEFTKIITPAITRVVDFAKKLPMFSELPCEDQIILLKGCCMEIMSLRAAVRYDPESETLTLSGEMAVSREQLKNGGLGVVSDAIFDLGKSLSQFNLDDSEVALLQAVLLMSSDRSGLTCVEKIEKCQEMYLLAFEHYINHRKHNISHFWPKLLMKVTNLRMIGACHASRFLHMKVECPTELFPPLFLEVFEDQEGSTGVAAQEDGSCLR
Chain of zebrafish Estrogen Receptor (ER1), esr1 (gene 259252) (P57717 whole entry, looked up, the tested form may be a part): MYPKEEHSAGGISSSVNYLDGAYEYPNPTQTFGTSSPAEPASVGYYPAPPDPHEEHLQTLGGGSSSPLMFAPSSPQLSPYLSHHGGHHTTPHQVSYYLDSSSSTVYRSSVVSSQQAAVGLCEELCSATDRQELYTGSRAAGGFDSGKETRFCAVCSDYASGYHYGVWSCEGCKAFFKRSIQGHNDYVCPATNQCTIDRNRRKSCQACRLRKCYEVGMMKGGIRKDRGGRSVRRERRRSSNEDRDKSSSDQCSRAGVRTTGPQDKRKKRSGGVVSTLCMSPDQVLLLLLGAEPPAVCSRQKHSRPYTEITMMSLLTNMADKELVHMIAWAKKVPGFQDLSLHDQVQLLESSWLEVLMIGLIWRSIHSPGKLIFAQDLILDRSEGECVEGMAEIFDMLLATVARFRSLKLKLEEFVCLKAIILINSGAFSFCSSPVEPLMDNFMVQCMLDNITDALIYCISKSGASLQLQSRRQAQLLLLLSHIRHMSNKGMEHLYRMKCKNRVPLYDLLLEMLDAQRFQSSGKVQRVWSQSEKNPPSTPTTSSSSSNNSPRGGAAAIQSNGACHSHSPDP
Chain of mouse Peroxisome Proliferator-activated Receptor gamma (PPARg), Pparg (gene 19016) (P37238 whole entry, looked up, the tested form may be a part): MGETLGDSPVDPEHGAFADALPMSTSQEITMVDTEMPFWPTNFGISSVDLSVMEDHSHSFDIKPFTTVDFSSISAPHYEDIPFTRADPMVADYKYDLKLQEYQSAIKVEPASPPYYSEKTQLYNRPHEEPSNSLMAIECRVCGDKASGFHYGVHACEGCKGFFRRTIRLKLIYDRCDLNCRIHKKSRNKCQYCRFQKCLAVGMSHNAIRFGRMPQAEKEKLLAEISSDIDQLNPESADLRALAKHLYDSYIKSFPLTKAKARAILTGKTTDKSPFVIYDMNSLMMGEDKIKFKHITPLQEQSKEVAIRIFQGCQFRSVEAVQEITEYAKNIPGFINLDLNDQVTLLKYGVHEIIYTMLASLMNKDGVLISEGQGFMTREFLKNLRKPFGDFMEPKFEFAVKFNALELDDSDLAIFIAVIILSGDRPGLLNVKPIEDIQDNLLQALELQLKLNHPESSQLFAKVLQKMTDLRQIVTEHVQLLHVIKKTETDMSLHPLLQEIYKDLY
Chain of frog Thyroid hormone Receptor alpha (TRa), thra-a (gene 397942) (P15204 whole entry, looked up, the tested form may be a part): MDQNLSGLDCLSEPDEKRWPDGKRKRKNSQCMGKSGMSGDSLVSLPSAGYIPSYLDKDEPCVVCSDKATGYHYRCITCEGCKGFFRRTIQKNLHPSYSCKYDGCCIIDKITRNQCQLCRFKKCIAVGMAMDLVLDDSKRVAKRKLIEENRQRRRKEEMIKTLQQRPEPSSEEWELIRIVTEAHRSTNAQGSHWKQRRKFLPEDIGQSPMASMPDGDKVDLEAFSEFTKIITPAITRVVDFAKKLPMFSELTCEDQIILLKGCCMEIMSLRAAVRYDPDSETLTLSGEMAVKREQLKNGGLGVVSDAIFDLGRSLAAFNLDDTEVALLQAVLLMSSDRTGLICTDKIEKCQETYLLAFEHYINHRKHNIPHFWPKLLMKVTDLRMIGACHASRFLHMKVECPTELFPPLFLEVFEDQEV
Chain of Nuclear receptor subfamily 1 group I member 2 (Mus musculus) (O54915 whole entry, looked up, the tested form may be a part): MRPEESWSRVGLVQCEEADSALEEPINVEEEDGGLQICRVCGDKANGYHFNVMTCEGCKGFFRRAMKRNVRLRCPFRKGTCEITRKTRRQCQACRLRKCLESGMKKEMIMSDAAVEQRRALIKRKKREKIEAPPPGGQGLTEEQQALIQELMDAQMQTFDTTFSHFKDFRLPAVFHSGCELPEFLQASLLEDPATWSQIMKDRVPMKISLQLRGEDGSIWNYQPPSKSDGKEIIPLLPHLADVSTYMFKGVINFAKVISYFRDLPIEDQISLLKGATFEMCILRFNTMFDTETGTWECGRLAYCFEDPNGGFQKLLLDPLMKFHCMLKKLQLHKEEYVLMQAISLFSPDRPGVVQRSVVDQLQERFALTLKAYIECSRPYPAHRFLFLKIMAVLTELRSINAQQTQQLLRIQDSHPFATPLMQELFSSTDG

CC(C)(O)C(=O)Nc1ccc([N+](=O)[O-])c(C(F)(F)F)c1
active: [4] 50 µM | [5] 30.6 µM | [7] 18.2 µM | [8] 50 µM
inactive: [1] | [2] | [3] | [6] | [9] | [10] | [11] | [12] | [13] | [14] | [15]

ClC(Cl)=C(c1ccc(Cl)cc1)c1ccc(Cl)cc1
active: [14] 3.27 µM
inactive: [16] | [17] | [1] | [18] | [2] | [5] | [6] | [7] | [8] | [9] | [13] | [15]

Oc1ccc(C(c2ccc(O)cc2)(C(F)(F)F)C(F)(F)F)cc1
active: [18] 33.4 µM | [7] 62.3 µM | [9] 81.2 µM | [13] 336 nM | [14] 0.233 µM | [15] 101 nM and 587 nM
inactive: [17] | [2] | [3] | [4] | [5] | [6] | [7] | [8] | [11] | [12] | [13] | [14]

Cc1cc(-c2ccc(N)c(C)c2)ccc1N
active: [13] 65.7 µM and 100 µM and 81.1 µM | [14] 7.48 µM and 27.1 µM and 17.7 µM | [15] 4.47 µM and 11 µM and 6.8 µM
inactive: [12]

CCOC(=O)C(O)(c1ccc(Cl)cc1)c1ccc(Cl)cc1
active: [14] 8.82 µM
inactive: [10] | [11] | [13] | [14] | [15]

Clc1ccc(C(c2ccccc2Cl)C(Cl)(Cl)Cl)cc1 (stereo unspecified)
active: [2] 2.03 µM | [14] 0.656 µM | [15] 1.58 µM
inactive: [16] | [17] | [19] | [4] | [5] | [6] | [7] | [8] | [9] | [10] | [11] | [13]

C[C@]12CCC(=O)C=C1CC[C@@H]1[C@@H]2CC[C@@]2(C)[C@H]1CC[C@]2(C)O
active: [20] 0.00341 µM | [13] 51.6 nM | [14] 0.00203 µM | [15] 0.0025 µM
inactive: [2] | [3] | [4] | [5] | [6] | [7] | [8] | [9] | [10]

CCC(=O)O[C@H]1CC[C@H]2[C@@H]3CCC4=CC(=O)CC[C@]4(C)[C@H]3CC[C@]12C
active: [14] 12.6 nM and 25.4 nM | [15] 27.7 nM and 13.2 nM
inactive: [10] | [11] | [20] | [13]

CC(C)(c1ccccc1)c1ccc(O)cc1
active: [11] 0.531 µM | [13] 6400 nM | [14] 1.15 µM
inactive: [16] | [17] | [19] | [1] | [18] | [2] | [4] | [5] | [6] | [7] | [8] | [9] | [10] | [15]

C[C@]12CCC(=O)C=C1CC[C@@H]1[C@@H]2CC[C@]2(C)C(=O)CC[C@@H]12
active: [2] 2.3 µM | [11] 0.0192 µM | [20] 2.08 µM | [13] 3130 nM | [14] 9.2 nM and 10.8 nM | [15] 28.2 nM and 100 nM
inactive: [17] | [19] | [1] | [3] | [4] | [5] | [6] | [7] | [8] | [9] | [10] | [11] | [20] | [13]

c1cc2ccc3cccc4ccc(c1)c2c34
inactive: [12] | [13] | [15]
active: [14] 13.9 µM and 25.4 µM

CC(c1ccc(O)cc1)(c1ccc(O)cc1)c1ccc(O)cc1
inactive: [10] | [20] | [13] | [14] | [15]

Source: PubChem BioAssay (EPA / NIEHS)
